Inconclusive results are not listed. Calls of active or inactive are those of the source. Unless noted, the call rests on the fitted dose curve; in most records, active means well fitted curve in the direction sought with a large enough effect in the repeat runs; inconclusive means weak or mixed curves; inactive means no such curve, though single readings can be large; an effect the other way counts as inactive or inconclusive.
How the values were obtained:
[1] = A CellTox Green Cytotoxicity Assay to monitor cytotoxicity in HepG2 cells - 0 hour (AID 1224882); further: nearly all actives have a fitted effect of over 35% in size; further: potency means the concentration at half of the fitted maximal effect
Outline: (§1)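 Real-time, homogeneous cytotoxicity readout: dead-cell DNA staining by CellTox Green in HepG2 monolayers, fluorescence measured at timed intervals up to 40 h of continuous compound exposure.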

[2] = A CellTox Green Cytotoxicity Assay to monitor cytotoxicity in HEK293 cells - 8 hour (AID 1224884); further: nearly all actives have a fitted effect of over 35% in size; further: potency means the concentration at half of the fitted maximal effect
Outline: (§2)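 Cytotoxicity was tracked continuously in HEK293 cells by a DNA-binding dye excluded from viable cells. Compounds were transferred in DMSO 5 h after seeding; fluorescence was recorded at intervals up to 40 h.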

[3] = qHTS RealTime-Glo MT Cell Viability Assay in HepG2 cells - 16 hour (AID 1224885); further: nearly all actives have a fitted effect of over 50% in size; further: potency means the concentration at half of the fitted maximal effect
Outline: (§3)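 qHTS, HepG2, 600 cells/well, RealTime-Glo (NanoLuc + prosubstrate) added with cells; 5 h preincubation; DMSO compound addition; 37 C; luminescence at 0/8/16/24/32/40 h.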

[4] = qHTS RealTime-Glo MT Cell Viability Assay in HEK293 cells - 8 hour (AID 1224887); further: top concentration of the series differs between compounds; nearly all actives have a fitted effect of over 50% in size
Outline: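 Nonlytic bioluminescent viability monitoring. HEK293 at 600 cells/well with reagent; 5 h settle; compound transfer by pintool; plates held at 37 C and read at set time points.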

[5] = A CellTox Green Cytotoxicity Assay to monitor cytotoxicity in HepG2 cells - 8 hour (AID 1224890); further: nearly all actives have a fitted effect of over 45% in size; further: potency means the concentration at half of the fitted maximal effect
Outline: as §1

[6] = qHTS assay to identify small molecule antagonists of the estrogen receptor alpha (ER-alpha) signaling pathway using the BG1 cell line in the presence of 0.1 nM 17-beta-estradiol - cell viability counter screen (AID 1259241); further: nearly all actives have a fitted effect of over 40% in size
Outline: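 Viability in VM7Luc4E2 cells after 22 hr compound exposure under 0.1 nM 17beta-estradiol stimulation, by CellTiter-Fluor.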

[7] = qHTS assay to identify small molecule antagonists of the androgen receptor (AR) signaling pathway using the MDA cell line in the presence of 0.5 nM R1881 - cell viability counter screen (AID 1259242); further: nearly all actives have a fitted effect of over 45% in size
Outline: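 Cytotoxicity toward MDA-kb2 cells is measured by CellTiter-Fluor live-cell protease fluorescence after 16 hr compound exposure at 37C in the presence of 0.5 nM R1881 stimulator.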

[8] = target: Estrogen receptor (Homo sapiens) (UniProt P03372); experiment: qHTS assay to identify small molecule antagonists of the estrogen receptor alpha (ER-alpha) signaling pathway using the BG1 cell line in the presence of 0.1 nM 17-beta-estradiol (AID 1259244); further: nearly all actives have a fitted effect of over 50% in size
Outline: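 After 5 days in hormone-depleted medium (charcoal-stripped serum, no phenol red), VM7Luc4E2 cells were seeded, incubated 24 h, then co-treated with compound and 0.1 nM (final) estradiol for 22 h before luminescence detection.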

[9] = qHTS assay to identify small molecule HDAC inhibitors (AID 1259364); further: nearly all actives have a fitted effect of over 45% in size; further: potency means the concentration at half of the fitted maximal effect
Outline: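 Homogeneous cell-based luminescent assay of endogenous class I/II HDAC activity; HCT-116 cells, 2 h compound exposure, 30 min HDAC-Glo development at RT.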

[10] = qHTS assay to identify small molecule HDAC inhibitors - cell viability counter screen (AID 1259365); further: series mostly up to about 92 µM; nearly all actives have a fitted effect of over 50% in size
Outline: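 Cytotoxicity was gauged in wild-type HCT-116 cells after a brief 2hr treatment with DMSO-dissolved compounds at 37C and 5% CO2, using CellTiter-Glo luminescence developed for 30min at room temperature.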

[11] = qHTS assay to identify small molecule agonists of the sonic hedgehog signaling (Shh) pathway - cell viability counter screen (AID 1259366); further: nearly all actives have a fitted effect of over 50% in size; further: potency means the concentration at half of the fitted maximal effect
Outline: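 Stable Gli1-Luc NIH/3T3 clone, 2,000 cells/well. Compound exposure 24hr at 37C. Read-out: CellTiter-Fluor fluorescence.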

[12] = qHTS assay to identify small molecule agonists of the sonic hedgehog signaling (Shh) pathway (AID 1259368; calls by dose curve;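 further: NIH/3T3-derived 3T3Gli1-Luc cells carrying a stable Gli1-driven firefly luciferase reporter; series mostly up to about 92 µM; nearly all actives have a fitted effect of over 15% in size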)
Outline: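 Steps: seed 3T3 Gli1-Luc cells, incubate 4 hr at 37 C, pin-transfer compounds in DMSO alongside a positive control, incubate 24 hr, add luciferase detection reagent, wait 30 min at room temperature, read luminescence.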

[13] = qHTS assay to identify small molecule antagonists of the sonic hedgehog signaling (Shh) pathway - cell viability counter screen (AID 1259367); further: nearly all actives have a fitted effect of over 55% in size; further: potency means the concentration at half of the fitted maximal effect
Outline: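 Seed 3T3 Gli1-Luc cells at 2,000 per well; incubate 4 hr; add compound in DMSO, then conditioned medium; incubate at 37C with 5% CO2; add CellTiter-Fluor after 23 hr; read fluorescence 1 hr later.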

[14] = A CellTox Green Cytotoxicity Assay to monitor cytotoxicity in HepG2 cells - 32 hour (AID 1224883); further: nearly all actives have a fitted effect of over 50% in size; further: potency means the concentration at half of the fitted maximal effect
Outline: as §1

[15] = qHTS RealTime-Glo MT Cell Viability Assay in HEK293 cells - 24 hour (AID 1224886); further: nearly all actives have a fitted effect of over 50% in size; further: potency means the concentration at half of the fitted maximal effect; on activity change, negative = cytotoxicity: top concentration of the series differs between compounds
Outline: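 Assay medium contained NanoLuc luciferase plus cell-permeant prosubstrate, added with HEK293 cells at 600 cells/well. After 5 h at 37 C/5% CO2 compounds were added; plates stayed at 37 C for 40 h with serial luminescence reads.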

[16] = A CellTox Green Cytotoxicity Assay to monitor cytotoxicity in HEK293 cells - 16 hour (AID 1224888); further: nearly all actives have a fitted effect of over 35% in size; further: potency means the concentration at half of the fitted maximal effect
Outline: as §2

[17] = qHTS RealTime-Glo MT Cell Viability Assay in HepG2 cells - 0 hour (AID 1224889); further: nearly all actives have a fitted effect of over 50% in size
Outline: as §3

[18] = target: Androgen receptor (Homo sapiens) (UniProt P10275); experiment: qHTS assay to identify small molecule antagonists of the androgen receptor (AR) signaling pathway using the MDA cell line in the presence of 0.5 nM R1881 (AID 1259243); further: nearly all actives have a fitted effect of over 50% in size
Outline: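 Steps: seed MDA-kb2 cells, incubate 5 hr at 37C; pin-transfer compounds in DMSO; add R1881 to 0.5 nM final; incubate 16 hr; add ONE-Glo, wait 30 min at room temperature; read luminescence.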

[19] = qHTS assay to identify small molecule phospholipidosis (PLD) inducers (AID 1259344; active means well fitted curve in the direction sought with a large enough effect; an effect the other way counts as inactive or inconclusive)
Outline: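 Quantitative HTS in HepG2: compound plus LipidTOX Red dye for 24 h, paraformaldehyde fixation with Hoechst 33342, widefield high-content imaging; amiodarone as positive and DMSO as negative control.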
On the % scale 0 is the no-effect control and ±100 the full control effect.

Sequence of Estrogen receptor (Homo sapiens) (P03372 whole entry, looked up): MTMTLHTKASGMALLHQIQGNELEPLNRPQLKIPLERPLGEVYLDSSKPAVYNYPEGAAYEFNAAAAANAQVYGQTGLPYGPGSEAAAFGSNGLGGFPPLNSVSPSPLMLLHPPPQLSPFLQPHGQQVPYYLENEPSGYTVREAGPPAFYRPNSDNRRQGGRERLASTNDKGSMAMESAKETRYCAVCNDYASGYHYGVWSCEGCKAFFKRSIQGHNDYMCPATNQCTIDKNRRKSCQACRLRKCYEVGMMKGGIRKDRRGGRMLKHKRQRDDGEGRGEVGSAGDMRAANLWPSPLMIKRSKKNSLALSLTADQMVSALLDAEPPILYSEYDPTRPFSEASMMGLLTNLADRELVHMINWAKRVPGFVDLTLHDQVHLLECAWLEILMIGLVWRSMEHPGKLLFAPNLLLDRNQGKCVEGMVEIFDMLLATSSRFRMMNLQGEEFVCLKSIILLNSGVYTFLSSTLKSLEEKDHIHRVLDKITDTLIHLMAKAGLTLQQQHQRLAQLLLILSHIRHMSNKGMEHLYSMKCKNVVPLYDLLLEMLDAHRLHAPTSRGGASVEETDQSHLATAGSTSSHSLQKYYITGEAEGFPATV
Sequence of Androgen receptor (Homo sapiens) (P10275 whole entry, looked up): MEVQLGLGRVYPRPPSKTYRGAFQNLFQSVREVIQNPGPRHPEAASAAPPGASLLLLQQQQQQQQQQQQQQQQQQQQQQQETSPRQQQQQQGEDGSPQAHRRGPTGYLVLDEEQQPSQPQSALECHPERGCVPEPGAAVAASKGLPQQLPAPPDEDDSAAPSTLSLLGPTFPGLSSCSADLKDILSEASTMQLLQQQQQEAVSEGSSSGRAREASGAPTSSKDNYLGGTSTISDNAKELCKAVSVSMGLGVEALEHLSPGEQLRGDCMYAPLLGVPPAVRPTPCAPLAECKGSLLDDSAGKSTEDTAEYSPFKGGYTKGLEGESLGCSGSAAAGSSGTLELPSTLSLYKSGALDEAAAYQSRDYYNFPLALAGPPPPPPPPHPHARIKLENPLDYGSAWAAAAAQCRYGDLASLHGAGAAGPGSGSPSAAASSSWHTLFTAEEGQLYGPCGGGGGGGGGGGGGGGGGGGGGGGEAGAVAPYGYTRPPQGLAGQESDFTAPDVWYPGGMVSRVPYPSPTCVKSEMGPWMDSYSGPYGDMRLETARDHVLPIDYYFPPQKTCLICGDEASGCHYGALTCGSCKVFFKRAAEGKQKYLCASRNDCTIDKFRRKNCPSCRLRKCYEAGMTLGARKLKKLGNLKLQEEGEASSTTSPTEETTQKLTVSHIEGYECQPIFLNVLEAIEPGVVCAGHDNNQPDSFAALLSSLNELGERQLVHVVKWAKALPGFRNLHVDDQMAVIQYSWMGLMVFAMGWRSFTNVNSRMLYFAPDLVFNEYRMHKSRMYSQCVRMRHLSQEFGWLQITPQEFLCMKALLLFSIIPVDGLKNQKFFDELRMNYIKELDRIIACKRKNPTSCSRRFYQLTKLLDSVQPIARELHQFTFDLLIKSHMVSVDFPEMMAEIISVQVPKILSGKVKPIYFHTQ

CCCOC(C(=O)OC1CCN(C)CC1)(c1ccccc1)c1ccccc1
active: Potency [11] 13.3 µM
inactive: Potency [1] | Potency [2] | Potency [3] | Potency [4] | Potency [5] | Potency [6] | Potency [7] | Potency [8] | Potency [9] | Potency [10] | outcome [12]

CCCCCCCCCCCCCCCCCCOS(=O)(=O)O
inactive: Potency [1] | Potency [3] | Potency [4] | Potency [6] | Potency [7] | Potency [9] | Potency [10] | Potency [11] | Potency [13] | outcome [12]

CCO[C@H](Cc1ccc(OCCc2ccc(OS(C)(=O)=O)cc2)cc1)C(=O)O
inactive: Potency [14] | Potency [2] | Potency [3] | Potency [15] | Potency [4] | Potency [16] | Potency [17] | Potency [5] | Potency [6] | Potency [7] | Potency [18] | Potency [8] | Potency [19] | Potency [9] | Potency [11] | Potency [13] | outcome [12]

Clc1ccc(Cn2c(CN3CCCC3)nc3ccccc32)cc1
inactive: Potency [1] | Potency [14] | Potency [2] | Potency [3] | Potency [16] | Potency [17] | Potency [5] | Potency [7] | Potency [19] | Potency [9] | Potency [10] | Potency [11] | Potency [13] | outcome [12]

CCCCC
inactive: Potency [14] | Potency [2] | Potency [3] | Potency [15] | Potency [17] | Potency [5] | Potency [6] | Potency [7] | Potency [19] | Potency [10] | Potency [11] | outcome [12]
active: Potency [9] 1.69 µM

CNCCCCOc1ccccc1Cc1ccccc1
active: Potency [14] 21.3 µM | Potency [15] 21.3 µM | Potency [5] 21.3 µM | Potency [11] 33.5 µM
inactive: Potency [2] | Potency [17] | Potency [6] | Potency [8] | Potency [10] | Potency [13] | outcome [12]

Nc1ccc([N+](=O)[O-])c(C(F)(F)F)c1
inactive: Potency [1] | Potency [2] | Potency [3] | Potency [17] | Potency [5] | Potency [6] | Potency [7] | Potency [8] | Potency [10] | Potency [11] | Potency [13] | outcome [12]

C[N+]1(C)CCC(OC(=O)C(O)(c2ccccc2)C2CCCC2)C1 (stereo unspecified)
active: Potency [1] 26.8 µM
inactive: Potency [14] | Potency [3] | Potency [15] | Potency [4] | Potency [17] | Potency [5] | Potency [6] | Potency [7] | Potency [8] | Potency [19] | Potency [9] | Potency [10] | Potency [11] | Potency [13] | outcome [12]

O=C(Cl)c1cc(C(=O)Cl)cc(C(=O)Cl)c1
inactive: Potency [1] | Potency [2] | Potency [17] | Potency [6] | Potency [7] | Potency [8] | Potency [9] | Potency [10] | Potency [13] | outcome [12]

CN(C)c1ccc(/C=C/c2ccc([N+](=O)[O-])cc2)cc1
inactive: cytotoxicity [1] 4.44% [at 6.97 µM] | cytotoxicity increase [14] 16% [at 6.97 µM] | activity change, negative = cytotoxic [3] -7.1% [at 6.97 µM] | activity change, negative = cytotoxicity [4] -2.66% [at 6.97 µM] | activity change, negative = cytotoxicity [17] -8.4% [at 6.97 µM] | cytotoxicity increase [5] 23.9% [at 6.97 µM] | activity change, negative = cytotoxicity [6] 7.98% [at 8.39 µM] | viability change, negative = cytotoxic [7] 4% [at 8.39 µM] | activity change, negative = cytotoxicity [10] -0.457% [at 8.39 µM] | viability change, negative = cytotoxic [13] 8.12% [at 8.39 µM] | activity change [12] 7.46% [at 8.39 µM]
active: Potency [9] 0.872 µM

OCc1cc(C(O)CNCCCCCCOCCCCc2ccccc2)ccc1O (stereo unspecified)
inactive: Potency [1] | Potency [2] | Potency [16] | Potency [17] | Potency [5] | Potency [8] | Potency [10] | outcome [12]
active: Potency [14] 23.9 µM | Potency [15] 19 µM | Potency [11] 3.76 µM | Potency [13] 4.73 µM

CN(C)c1ccc(C(c2ccccc2)c2ccc(N(C)C)cc2)cc1
inactive: Potency [1] | Potency [14] | Potency [2] | Potency [16] | Potency [5] | Potency [6] | Potency [7] | Potency [9] | Potency [11] | Potency [13] | outcome [12]

CCC(C)c1cc(C(C)(C)C)c(O)c(C(C)(C)C)c1 (stereo unspecified)
inactive: Potency [1] | Potency [14] | Potency [3] | Potency [15] | Potency [4] | Potency [17] | Potency [5] | Potency [6] | Potency [7] | Potency [9] | Potency [10] | Potency [11] | Potency [13] | outcome [12]

Cc1ccc(C(=O)Oc2ccc(C(O)CNC(C)(C)C)cc2OC(=O)c2ccc(C)cc2)cc1 (stereo unspecified)
active: Potency [14] 19 µM | Potency [2] 23.9 µM | Potency [3] 21.3 µM | Potency [16] 26.8 µM | Potency [5] 23.9 µM
inactive: Potency [1] | Potency [17] | Potency [7] | Potency [8] | Potency [10] | Potency [13] | outcome [12]

COc1ccc(C(=O)c2ccc(OC)cc2O)c(O)c1
inactive: Potency [1] | Potency [2] | Potency [3] | Potency [17] | Potency [5] | Potency [6] | Potency [7] | Potency [8] | Potency [10] | Potency [11] | Potency [13] | outcome [12]
active: Potency [15] 24.7 µM | Potency [9] 30.9 µM

O=C1CCCCCCCCCCCC(=O)OCCO1
inactive: Potency [1] | Potency [2] | Potency [3] | Potency [15] | Potency [4] | Potency [16] | Potency [17] | Potency [5] | Potency [7] | Potency [18] | Potency [8] | Potency [9] | Potency [10] | Potency [11] | Potency [13] | outcome [12]

From PubChem BioAssay (Tox21)
